Results filed as inconclusive are left out. Entries that show only a call come without a potency. Activity calls are given as the source filed them. The call rests on the fitted dose curve; in most records, active means well fitted activation curve with a large enough effect; inconclusive means small, poorly fitted or top-dose-only effect; inactive means no such curve, though single readings can be large or run the other way.
experiment: qHTS Assay for Identifying a Potential Treatment of Ataxia-Telangiectasia: Secondary assay (no NCS) hit validation; conditions: A-T patient fibroblasts, AlphaLISA, no DNA damage added, 90 min; series mostly up to 76.9 µM;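 further: phosphorylated KAP1 signal as a proxy for ATM-like kinase activity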
How it was run: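 Without NCS-induced DNA breaks, ATM-like activity scored as phospho-KAP1 AlphaLISA signal (pKAP1/total KAP1 bead pair) in ATM-null F2112 fibroblasts; compound series up to 76.7 uM final, 37C incubation, lysates read on AlphaScreen protocol.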
Potency means the concentration at half of the fitted maximal effect.

SMILES	Potency
Cc1ccc(C2(C)NC(=O)N(CC(=O)Nc3ccccc3N3CCCC3)C2=O)cc1 (centres undefined)	inactive
Cc1nn(C)c(Cl)c1CN1CCN(C2CCCC2)C(CCO)C1 (centres undefined)	inactive
CC(=O)c1ccc([N+](=O)[O-])c(CS(=O)(=O)c2ccc(Cl)cc2)c1	inactive
O=C(O)CCCC(=O)N1N=C(c2ccccc2)CC1c1cccs1 (centres undefined)	inactive
COc1ccc2nc(C)cc(Nc3ccc(C(=O)O)cc3)c2c1	inactive
O=C(O)CCCN1C(=O)/C(=C/C=C/c2ccco2)SC1=S	inactive
CCCN1C2CCCC1CC(NC(=S)Nc1cccc(C)c1C)C2 (centres undefined)	inactive
Cc1ccc(C(=O)Nc2sc3c(c2C(=O)O)CCCCC3)o1	0.232 µM (active)
COc1ccc(-n2c(=S)[nH]c3ccccc3c2=S)cc1	inactive
CN(C)C(=O)c1nc2ccc(Cl)cn2c1CNCc1cccc(OC(F)(F)F)c1	inactive
CN(CCc1ccccn1)C(=O)c1cc(COc2ccc(F)cc2F)on1	inactive
CC1CCCC(C)N1CCCNC(=O)Cn1ncc2c3ccccc3n(C)c2c1=O (centres undefined)	14.6 µM (active)
Cc1ccc2c(c1)C(=O)CC(O)(C(F)(F)F)O2 (centres undefined)	inactive
CNC(=O)c1ccc(-c2cc3onc(-c4ccccc4)c3c(=O)n2C)cc1	18.4 µM (active)
CN1C[C@@H]2C(c3ccccc3)C3(c4ccccc4)CC2(C3)[C@H]1c1ccccc1 (some centres undefined)	20.7 µM (active)
CC(C)(C)n1nc2c(c1NC(=O)C1CC(=O)N(c3ccc(Cl)cc3)C1)CS(=O)(=O)C2 (centres undefined)	inactive
Cc1cc(C)n2nc(C(=O)OCCOc3ccc(F)cc3)nc2n1	58.2 µM (active)

SMILES	Potency
O=C(CCCn1nnnc1CN1CCOCC1)N1CCC(c2ccc(F)cc2)C1 (centres undefined)	inactive
O=C(OCCc1cc2ccccc2c(=O)o1)c1cccc(Br)c1	inactive
CC1=NOC2(C1)N(C)c1ccccc1C2(C)C (centres undefined)	inactive
CCOc1cccc(-c2nnc(SCC(=O)Nc3cc(C)ccc3OC)n2N)c1	inactive
C=CCOC(=O)C1=C[C@H](c2coc3ccccc3c2=O)C[C@H](OCc2ccc(CO)cc2)O1	inactive
CN(C)C(=O)CN(C)S(=O)(=O)c1ccc(Cl)cc1	inactive
CCOc1ccc(NC2=NCC(=O)N2Cc2cccs2)cc1	inactive
c1ccc(CSc2nnc(-c3ccco3)n2Cc2ccco2)cc1	inactive
COc1ccc(N2CCN(C(=O)c3cc4cc(Cl)ccc4[nH]3)CC2)cc1	inactive
O=C(Nc1cc(S(=O)(=O)N2CCOCC2)ccc1Cl)c1cc(=O)c2ccccc2o1	inactive
COc1ccc(N(C)S(=O)(=O)c2cccc(C(=O)OCC(=O)NCc3ccccc3OC)c2)cc1	inactive
Cc1c(Cc2ccccc2)c(NCCCO)n2c(nc3ccccc32)c1C#N	inactive
CN(Cc1ccccc1)C(=O)c1cccc(N2C(=O)C3CC=CCC3C2=O)c1 (centres undefined)	inactive
COc1ccc(-c2csc(-c3ccc(O)cc3)n2)cc1	inactive
Cc1cccc(C)c1NC(=O)COC(=O)c1cc(=O)c2ccccc2o1	inactive
COc1ccc(CNC(=O)CN2C(=O)CSc3ccc(S(=O)(=O)N4CCOCC4)cc32)c(OC)c1	inactive
CCNC(=S)N(CCc1c(C)[nH]c2ccccc12)Cc1cccnc1	inactive

From PubChem BioAssay AID493201 (National Center for Advancing Translational Sciences (NCATS), 2011)
